From PubChem
Pol kappa inh: DNA polymerase kappa (human) inhibition; AID 588579; Q9UBT6; Potency, µM (titrated, usually from 107 µM), without a hit: at the highest dose activity, negative = inhibition, most hits filed as inhibitors; purified Pol kappa, fluorescent DNA synthesis assay, 10 min; 400,000 compounds, 0.53% hits; also: % is scaled to controls: 0 for no effect and ±100 for the full control effect
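Inhibition of 10 nM Pol kappa is measured by a fluorescent read-out at 0 and 10 min following addition of 50 nM substrate (final), with a 15-min room-temperature compound preincubation.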
Pol eta inh: blocks human DNA polymerase eta activity; recombinant Pol eta, fluorescent DNA replication assay; Potency, µM (top dose mostly 114 µM), for the others: at the top dose activity change, negative = inhibition, actives largely listed as inhibitors; 390,000 compounds, 1.2% hits; also: % is scaled to controls: 0 for no effect and ±100 for the full control effect
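Pol eta (10 nM) was preincubated with compounds for 15 min at room temperature, after which fluorescent replication substrate (50 nM final) was added to start the reaction. Fluorescence was read kinetically at 0 and 10 min.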
POLI inh: blocks human DNA polymerase iota activity; Potency, µM (top dose mostly 115 µM), for inactives: top-dose activity, negative = inhibition, usual class: inhibitors; 390,000 compounds, 1% hits; Pol iota fluorescent replication assay, 10 min; Q9UNA4
Target sequence (Q9UNA4 whole entry, looked up): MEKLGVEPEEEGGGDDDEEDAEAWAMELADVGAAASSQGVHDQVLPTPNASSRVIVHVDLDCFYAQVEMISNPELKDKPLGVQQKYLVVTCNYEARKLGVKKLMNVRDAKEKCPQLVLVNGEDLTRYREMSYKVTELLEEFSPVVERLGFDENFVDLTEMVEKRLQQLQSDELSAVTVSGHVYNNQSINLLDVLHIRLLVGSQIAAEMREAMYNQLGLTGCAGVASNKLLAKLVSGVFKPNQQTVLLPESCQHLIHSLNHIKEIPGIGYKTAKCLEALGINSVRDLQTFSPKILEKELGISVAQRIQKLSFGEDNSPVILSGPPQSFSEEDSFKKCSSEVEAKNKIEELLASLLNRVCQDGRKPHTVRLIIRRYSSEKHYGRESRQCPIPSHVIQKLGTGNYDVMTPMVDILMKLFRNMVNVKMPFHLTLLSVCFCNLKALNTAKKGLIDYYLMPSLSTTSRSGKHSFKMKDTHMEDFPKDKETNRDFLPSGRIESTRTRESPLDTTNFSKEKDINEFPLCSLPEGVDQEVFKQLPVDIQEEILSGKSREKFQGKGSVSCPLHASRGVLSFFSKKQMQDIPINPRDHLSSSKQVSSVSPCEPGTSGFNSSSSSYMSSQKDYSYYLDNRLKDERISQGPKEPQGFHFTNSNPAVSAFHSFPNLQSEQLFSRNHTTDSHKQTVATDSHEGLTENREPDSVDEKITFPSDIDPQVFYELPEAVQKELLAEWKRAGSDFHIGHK
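Fluorescent replication assay read twice, at 0 min and 10 min after adding 50 nM (final) substrate. Enzyme (10 nM) and compounds were first incubated 15 min at room temperature; enzyme-free buffer wells were negative controls.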
WRN inhibitor: WRN helicase (human) inhibition; Q14191; Potency, µM (highest dose often 114 µM), for inactives: top-dose activity change, negative = inhibition, usual class: inhibitors; WRN helicase unwinding, fluorescent forked duplex, kinetic; 360,000 compounds, 0.46% hits; also: % is scaled to controls: 0 for no effect and ±100 for the full control effect; nearly all actives have a fitted effect of over 55% in size
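Screening of the MLSMR collection measured strand separation of a quenched forked DNA duplex (100 nM) by 20 nM WRN with 2 mM ATP, all final. Compounds were preincubated with enzyme 15 min at room temperature.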
L3MBTL1 block: L3MBTL1 (human) inhibition; AlphaScreen L3MBTL1–H3K9me1 peptide binding; Potency, µM (highest dose often 57.1 µM), for inactives: at the highest dose activity, negative = inhibition, actives largely listed as inhibitors; 230,000 compounds, 0.66% hits; also: % is scaled to controls: 0 for no effect and ±100 for the full control effect; nearly all actives have a fitted effect of over 60% in size
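First, the protein-peptide complex forms for 30 min at room temperature (L3MBTL1 50 nM, biotinylated H3K9me1 peptide 75 nM). Next, compounds are pin-transferred and incubated 30 min. Finally, AlphaScreen beads are added and read after 30 min.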
POLB inh: blocks human DNA polymerase beta activity; P06746; Pol beta primer extension/strand displacement, fluorescence kinetic; Potency, µM (series often up to 114 µM), without a hit: at the top dose activity change, negative = inhibition, usual class: inhibitors; 340,000 compounds, 1.3% hits; AID 485314; also: % is scaled to controls: 0 for no effect and ±100 for the full control effect
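Pol beta (10 nM) and compounds were preincubated 15 min at room temperature, then 50 nM substrate (final) started primer extension/strand displacement. Reads were taken at 0 and 10 min; concentration-response data were fitted to a four-parameter Hill equation.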
Numbers without * were called inactive; ? = inconclusive; · = no result shown; ! = a repeat was not active; [ ] = another dose, or the depositor's remark. This is a sample that favours compounds with a hit; in the whole collection about 2.5% have one here. Calls follow the shape of the dose curve; as a rule, active = well fitted curve in the direction sought with a large enough effect; inconclusive = small, poorly fitted or top-dose-only effect, or another doubt; inactive = no such curve, though single readings can be large; an effect the other way counts as inactive or inconclusive. Potency is read from the fitted curve at half-maximal effect.

SMILES | Pol kappa inh | Pol eta inh | POLI inh | WRN inhibitor | L3MBTL1 block | POLB inh
N=C1C(c2nc3ccccc3[nH]2)=C(O)CN1c1ccc(CC(=O)O)cc1 | -12% | 79µM* | ? | -23% | · | -17%
CC(=O)Oc1c(I)cc(I)cc1C(=O)Nc1ccc(Cl)cc1 | -12% | 5% | 82% | 0% | · | ?
O=C1[C@@H]2[C@H](C(=O)N1CC(O)COCc1ccccc1)C1C=C[C@H]2C1 (stereo partly drawn) | -7% | -7% | 22% | -10% | · | ·
O=S(=O)(NCc1ccco1)c1ccccc1Br | -23% | -11% | 89µM*! | 7% | · | ?
O=C(CN1C(=O)S/C(=C/c2cccn2-c2ccc(O)cc2)C1=O)N1CCCC1 | -3% | -9% | -8% | 1% | · | 9%
COc1cc(C(CCN2CCCC2)c2c(OC)cc(OC)c3ccc(=O)oc23)cc(OC)c1OC (stereo not drawn) | 10% | -14% | 26% | 6% | · | -28%
CCOc1ccccc1Nc1nc(-c2cccc(Cl)c2)c2c(n1)-c1ccccc1OC2 | 89µM* | -13% | -18% | · | · | 40µM*
Cc1ccc(OCc2nc(-c3ccc(C(=O)NCCc4ccc(S(N)(=O)=O)cc4)cc3)oc2C)cc1 | 3% | 5% | 79µM* | · | · | 30%
COc1ccc(-c2nc3ccc(N4CCCC4)cc3c(=O)[nH]2)cc1OC | -3% | ? | ? | ? | 1% | 40µM*
Cc1ccc2nc(Cl)c(C3CC(c4ccco4)=NN3C(=O)CCCC(=O)O)cc2c1 (stereo not drawn) | 35µM* | ? | 16µM* | -20% | -6% | -4%
CCOc1ccccc1Oc1coc2cc(OCC(=O)O)ccc2c1=O | -41% | 28µM* | 3% | 4%[11.6 µM] | ? | 10µM*
Cc1ccc(S(=O)(=O)n2nc(OC(=O)c3ccccc3F)cc2N)cc1 | -26% | -16% | 115% | 10% | · | 9%
CCC(Sc1nc2ccsc2c(=O)n1Cc1ccc(C(=O)O)cc1)C(=O)Nc1ccc(C)c(Cl)c1 (stereo not drawn) | -30% | 79µM* | ? | -18% | · | ?
NC(=O)C1CCN(CC(=O)Nc2nccs2)CC1 | -10% | -9% | 89µM* | -7%[11.6 µM] | 5% | -3%
CNC(=S)N1N=C(c2ccccc2)CC1c1ccccc1Cl (stereo not drawn) | -5% | -22% | 25% | -3% | 0% | 3%
CCOC(=O)c1sc(N/N=C/c2cc(Br)c(O)c(OC)c2)nc1C | ? | 35µM* | ? | ? | -5% | 32µM*
CNc1ccc(Br)cc(C(=O)/C=C/c2cccc(Cl)c2Cl)c1=O | 45µM* | 45µM* | 6.3µM* | -9%[11.6 µM] | ? | 14µM*
O=C(O)CSc1nc(-c2ccc(Cl)cc2)nc2c1oc1ccccc12 | -16% | ? | 7% | -14% | 0% | 56µM*
Cc1ccc(NC(=O)Cn2nnc(C(=O)NCc3ccccc3)c2N)cc1C | -4% | ? | ? | -1% | -10%[11.4 µM] | -14%
CC(Oc1ccc2ccccc2c1)C(=O)NNC(=O)Nc1ccccc1F (stereo not drawn) | -18% | -3% | 15% | 1% | · | ?
Cc1cc(N2O[C@]34C=C[C@]25C[C@@H](O)CC[C@]5(C)C3CC[C@]2(C)[C@@H]([C@H](C)/C=C/[C@H](C)C(C)C)CC[C@H]24)no1 (stereo partly drawn) | 6% | -11% | 40% | 5% | 0% | ·
Cc1ccnc(SCC(=O)Nc2oc(-c3ccccc3)c(-c3ccccc3)c2C#N)n1 | -16% | -14% | -8% | -18% | -8% | 13%
COc1ccc(Br)cc1/C=C/C(=O)c1ccc(NC(C)=O)cc1 | -19% | ? | 100µM* | -3%[11.6 µM] | 3% | 20%
O=C(CCl)N(c1ccccc1)c1c[nH]c2ccccc12 | -11% | 14µM* | 19% | -2%[11.6 µM] | -1% | -15%
CCOC(=O)C1Nc2ccccc2C2C(O)C(O)CC12 (stereo not drawn) | -31% | 10% | 25µM* | -6% | · | ·
SMILES | Pol kappa inh | Pol eta inh | POLI inh | WRN inhibitor | L3MBTL1 block | POLB inh
Cc1ccc(NC(=O)COCC(=O)Nc2ccc(C)cc2)cc1 | -12% | -13% | -19% | 4% | 2% | 0%
Cc1ccsc1/C=N\NC(=O)CC(=O)NCc1ccccc1 | -13% | -4% | 58% | 3%[57.1 µM] | -4% | -1%
CCN(CC)CCNc1nc(-c2ccco2)c2c(c1C#N)CC(C)(C)OC2 | 4% | -16% | 27% | 3% | -4% | 9%
CCOC(=O)C(=O)N(C)c1c(CC)nc2c(OCc3cccc(OC)c3)cccn12 | · | · | · | 0% | · | ·
COc1ccc(C2C3=C(CCCC3=O)NC3=C2C(=O)c2ccccc23)cc1 (stereo not drawn) | -4% | ? | 10% | -2% | -11% | 0%
CCN(CC)c1cc(Cl)c2nonc2c1N | -20% | -1% | 60% | -10% | ? | -11%
CC1CCN(c2ccc(C(=O)O)cc2N)CC1 | -17% | 18µM* | ? | -13%[57.1 µM] | -3% | ?
C/C(=N\NC(=O)c1ccc(-c2ccccc2)cc1)C1C(=O)c2ccccc2C1=O | -5% | 32µM* | ? | ? | -11% | -9%
COc1ccc(C(=O)Nc2cc(-c3nc4ccccc4s3)ccc2OC)cc1 | -5% | -17% | 3% | · | · | 29%
CC(=O)Nc1cccc(-c2cc(C)c3cc4c(cc3n2)OCO4)c1 | -20% | 8% | ? | -23% | · | 40µM*
COc1ccc2oc(=O)c(C(=O)NCc3cccnc3)cc2c1 | 0% | -11% | -15% | -4% | -3% | 3%
COc1cc(/C=N/NC(=O)c2ccncc2)ccc1OCC(=O)Nc1ccccc1 | -6% | 9% | -19% | -7% | · | 0%
O=C1c2ccccc2C(=O)c2c(Nc3ccc(CCO)cc3)ccc(O)c21 | -6% | -23% | ? | -6% | 5.6µM* | 6%
Cc1nn(Cc2ccc(Cl)c(Cl)c2)c(C)c1NC(=O)c1cc(-c2ccco2)on1 | -24% | -4% | 12% | -10% | -21% | 45µM*
O=C(O)CNS(=O)(=O)c1ccc2c3c(cccc13)C(=O)N2 | ? | 32µM* | ? | 56µM* | -85% | 9%
OCC1OC(Oc2cccc3ccccc23)C(O)C(O)C1O (stereo not drawn) | 1% | -15% | 45% | -1%[57.1 µM] | · | 10%
COc1ccc(-c2cc(=O)[nH][nH]2)cc1OC | -3% | -17% | 1.3µM* | 4%[57.1 µM] | · | 37%
COc1cccc(N2CC34C=CC(O3)C(C(=O)O)C4C2=O)c1 (stereo not drawn) | ? | 14µM* | ? | -28% | · | ?
